This is part of a sample that, as a whole, favours compounds with a hit. Of some 83,000 tested, about 20% had one in any assay.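 Plates (96-well) were seeded with cells, treated with compound at one concentration, and incubated for 48 hours before percent growth was determined.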 The source made the active and inactive calls.
The compounds below were run on SK-OV-3 ovarian (assay: NCI-60 one-dose screen, 48 h (100 = growth as untreated, 0 = no growth, -100 = all killed)). Conditions: 10 µM.
Description: Growth inhibition of the SK-OV-3 human tumor cell line is measured as a screen for anti-cancer activity. Cells are grown in 96 well plates and exposed to the test compound for 48 hours. Compounds are tested at a single concentration, which is 10^-5 M for most compounds. The reported endpoint is percent growth (GI% or GIPRCNT), where numbers from 0 - 100% represent growth inhibition, and numbers from -100% - 0 represent cell death. For example, a value of 40 represents 60% growth inhibition. A value of 0 means no net growth occurred over the course of the experiment. A value of -40 indicates 40% of cells at the beginning of the experiment died by the end of the experiment. A value of -100 means all cells are dead at the end of the experiment.
NCI-60 Human Tumor Cell Lines Screen was performed using the standard one-dose NCI protocol, which is described in more detail at https://dtp.cancer.gov/discovery_development/nci-60/default.htm.
Compounds with GIPRCNT values below 10 were considered active. Activity score was based on GIPRCNT using the following formula: […]
Score is 0 for GIPRCNT values of 100 or above, 50 for GIPRCNT values of 0, and 100 for GIPRCNT values of -100.

Compound	growth
O=C(Nc1cccc(-n2cc(-c3ccncc3)c(-c3ccc(O)c(Cl)c3)n2)c1)Nc1ccc(Cl)c(Cl)c1	19% (inactive)
Cc1ccc(CC#N)cc1C	117% (inactive)
Nc1ccc2c(c1)Cc1cc(N)c(Br)cc1-2	101% (inactive)
COc1cc(Cc2cc(-c3ccc(Cl)cc3)n[nH]c2=O)ccc1O	98.6% (inactive)
CC(C)=CCc1ccc(O)c(=O)cc1C(C)C	18.5% (inactive)
Cc1cc(N(CCCNc2ccnc3cc(Cl)ccc23)Cc2ccc3c(c2)OCO3)nc(N2CCCCC2)n1	31.3% (inactive)
COC(=O)[C@@H]1[C@H](O)[C@H](C)[C@H](O)[C@@](C)(O)/C=C\C=C(C)C(=O)Nc2c(C)c(OC(C)=O)c3c(c2O)C(=O)C(C)=C2OCOC(=C23)C(C)=C[C@@](C)(O)[C@H](O)[C@@H](C)[C@H]1OC(C)=O	117% (inactive)
COc1cc2nc(Nc3cccc(NC(C)=O)c3)nc(N)c2cc1OC	118% (inactive)
c1ccc([C@H]2CN3CCSC3=N2)cc1	107% (inactive)
COc1cc(-c2cc(C(=O)N3CCN(C(=O)c4ccccc4NCc4ccco4)CC3)nc3cc(-c4ccccc4)nn23)cc(OC)c1OC	27.3% (inactive)
Nc1c(C(=O)Nc2ccccc2)sc2nc3c(cc12)C(O)CCC3 (stereo not given)	18.7% (inactive)
CCc1ccc2c(c1)N(CCO)C1=C(C(=O)OC1)C2c1cc(OC)c(OC)c(OC)c1 (stereo not given)	23.4% (inactive)
COc1cc(Cl)cc(-c2nn(-c3cccc(NC(=O)Nc4ccc(Cl)c(C(F)(F)F)c4)c3)cc2-c2ccncc2)c1	12% (inactive)
N#CCCN1C/C(=C/c2ccc(Cl)cc2)C(=O)/C(=C/c2ccc(Cl)cc2)C1	-10.2% (active)
c1ccc2c(c1)oc1c3c(ccc12)NCCC3	107% (inactive)
Cc1cccc(Cl)c1NC(=O)c1ccc2nc(NC(=O)NC3CCN(C)CC3)sc2c1	61.8% (inactive)
COc1ccc(-c2nc(-c3nc4ccc(OC)cc4[nH]3)cc3c2[nH]c2ccccc23)cc1	99.2% (inactive)
COc1cccc(C(=O)Nc2ccc(CN3CCc4nc5cc(OC)c(OC)cc5cc43)cc2)c1	74.2% (inactive)
COc1cc2nc(Nc3cccc(C(=O)O)c3)nc(N)c2cc1OC	107% (inactive)
C[N+](C)(C)c1ncnc2nc[nH]c12	97.3% (inactive)

Compound	growth
N=C(N)c1ccc(-c2ccc(-c3ccccc3)o2)nc1	100% (inactive)
O=C(c1cccs1)c1ccccc1Cc1ccccc1	101% (inactive)
OCC1OC(n2cnc3c(N/N=C\c4ccccn4)ncnc32)C(O)C1O (stereo not given)	11.7% (inactive)
COc1ccc(-c2nc3sccn3c2-c2nc3c([nH]2)C(=O)c2ccccc2C3=O)cc1	109% (inactive)
c1ccc([I+]c2ccccc2)cc1	68.7% (inactive)
COc1ccc(-c2nn(-c3cccc(NC(=O)c4ccc5c(c4)OCCO5)c3)cc2-c2ccncc2)cc1Cl	25.9% (inactive)
CC(C)(C)c1cc(Br)cc(C(C)(C)C)c1O	101% (inactive)
C(CCCC1=NCCO1)CCCC1=NCCO1	105% (inactive)
CN(C)CCNC(=O)c1cccn2c(=O)c3cc4ccccc4cc3nc12	19.5% (inactive)
O=C(Nc1ccncc1)C(=O)c1cn(S(=O)(=O)c2cc(Cl)cc(Cl)c2)c2ccccc12	97.2% (inactive)
COc1cc(-c2cc(/C=C/C(=O)c3ccc(N)cc3)[nH]n2)cc(OC)c1OC	27.2% (inactive)
CCOC(=O)C(CSC(c1ccccc1)(c1ccccc1)c1ccccc1)NC(=O)C(CSC(c1ccccc1)(c1ccccc1)c1ccccc1)NC(c1ccccc1)(c1ccccc1)c1ccccc1 (stereo not given)	109% (inactive)
CC(C)(Cl)CCC1=C(Cl)C(=O)c2ccccc2C1=O	92.6% (inactive)
O=C(/C(=C/c1ccccc1)CN1CCCCC1)c1ccccc1	31% (inactive)
COc1ccc(NC(=O)CSc2nc3ccccc3c(=O)n2CCc2ccccc2)cc1	75.5% (inactive)
ClC(Cl)(Cl)c1nc2nccnc2[nH]1	102% (inactive)
C[C@]12CC[C@@H]3c4ccc(O)cc4C[C@@H](O)[C@H]3[C@@H]1CC[C@@H]2O	116% (inactive)
Cc1cc(C)c(NC(=O)c2sc3nc4c(cc3c2N)C(=O)CCC4)c(C)c1	10.4% (inactive)
O=C1N=NC2=C1c1c3ccccc3c(O)n1CC2	100% (inactive)
O=C(Nc1cccc(-n2cc(-c3ccncc3)c(-c3ccc(O)c(Cl)c3)n2)c1)c1ccc(N2CCOCC2)c(C(F)(F)F)c1	64.2% (inactive)

— PubChem BioAssay (NCI)
